Measured values reported in PubChem BioAssay AID1159580 (chemical genetic matrix, 2015).
Screen size: about 5,500 compounds; about 2,000 (36%) were called active. Another 18% or so got no clear call; they are omitted. No stated cut-off is given here; in the data, active means normalized growth mostly below about 0.91 (no sharp cut-off); inconclusive means no clear call, values can overlap the other calls; inactive means mostly above about 0.92. Some of the results follow.

Assay: chemical genetic growth profiling, strain panel (AID 1159580);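 further: tested at 20 µM; growth read once vehicle control cultures reached saturation at 30 °C; 1 = growth at the plate median or of vehicle wells; lower values mean less growth of the strain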
Conditions: S. cerevisiae deletion strains, growth OD
[1] = locus YAL013W, strain DEP1, hits give low values
[2] = locus YAL040C, strain CLN3, hits give low values
[3] = locus YCL061C, strain MRC1 (second series), hits give low values
[4] = locus YDR150W, strain NUM1, hits give low values
[5] = locus YDR363W, strain ESC2, hits give low values
[6] = locus YER002W, strain NOP16, hits give low values
[7] = locus YMR307W, strain GAS1, hits give low values
[8] = locus YNL153C, strain GIM3, hits give low values
[9] = locus YNL175C, strain NOP13, hits give low values
[10] = locus YNL197C, strain WHI3, hits give low values
[11] = locus YNL224C, strain SQS1, hits give low values
[12] = locus YNL322C, strain KRE1, hits give low values
[13] = locus YOR083W, strain WHI5 (second series), hits give low values
[14] = locus YPL055C, strain LGE1, hits give low values
[15] = locus YPL241C, strain CIN2, hits give low values

Measured: normalized growth

CC(=O)NNC(=O)N1Cc2ccccc2Oc2ccc(Cl)cc21
inactive: [1] 1.04 | [2] 1 | [3] 1.02 | [4] 1.02 | [5] 1.03 | [6] 1 | [7] 0.997 | [8] 1.02 | [9] 0.989 | [10] 1.01 | [11] 0.984 | [12] 1.03 | [13] 1.01 | [14] 1.04 | [15] 1

COc1ccc([C@@H]2Sc3ccccc3N(CCN(C)C)C(=O)[C@@H]2OC(C)=O)cc1
inactive: [1] 0.989 | [2] 1.01 | [3] 0.988 | [4] 1.01 | [5] 0.951 | [6] 1.02 | locus YGR078C, strain PAC10, hits give low values 0.961 | locus YGR229C, strain SMI1, hits give low values 0.971 | locus YJR075W, strain HOC1, hits give low values 1 | locus YMR263W, strain SAP30, hits give low values 0.993 | [7] 1 | [8] 1.01 | [9] 0.99 | [10] 1.1 | [11] 1.02 | [12] 0.967 | [13] 1.03 | [14] 0.955 | [15] 0.988
